For 15 compounds, growth results are on record in PubChem BioAssay (NCI).

Each structure is given as a SMILES string. Compounds without any hit were thinned out: in the full panel of roughly 83,000, 20% have a hit.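 Growth was measured after 48 h exposure to one concentration of compound in 96-well plates. Values under 10 count as active.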 The source made the active and inactive calls.

The experiment deals with MDA-MB-468 breast. The experiment is described as follows: NCI-60 one-dose screen, 48 h (100 = growth as untreated, 0 = no growth, -100 = all killed). To be noted: 10 µM unless noted.
As to `CC(N)C(Cc1ccc(Cl)cc1)c1ccc(Cl)cc1` (stereo not given), the growth is 41.6% (inactive). The same measure for `CCOC(=O)c1cc(C(=O)c2ccc(Br)cc2)n2cc(C)cc(C)c12`: 108% (inactive); for `Nc1nc(Nc2ccccc2)c2ncn(Cc3ccc4c(c3)OCO4)c2n1`: 13.4% (inactive); for `N#CC1=C(N)Oc2c(ccc3ccccc23)C1c1cc2ccccc2n2nnnc12` (stereo not given): -8.83% (active). The figure for `N#Cc1ccc(O)c(C2=NCC(c3ccccc3)O2)c1` (stereo not given) is 32.3% (inactive); for `COc1cccc(-c2nc3sccn3c2-c2ccnc(NCCCNS(=O)(=O)c3ccccc3)n2)c1` it is 52% (inactive). The same measure for `CCOC(=O)c1c(NC(=O)c2ccccc2C(F)(F)F)sc2c1CCC(=O)C2`: 58.6% (inactive); for `COC(=O)c1c2c(c(C)[n+]([O-])c1C)C(=O)C=C(NCc1cccc(Cl)c1)C2=O`: -66.3% (active); for `Brc1cccc(-c2cc(-c3ccc4nccnc4c3)[nH]n2)c1`: 22.9% [25 µM] (inactive). Turning to `c1coc([C@@H]2C[C@@H]3Cc4ccc5ccccc5c4N2O3)c1`, the growth was 89.7% (inactive). The same measure for `CNS(=O)(=O)c1cccc(-c2ccc3c4c(n(C)c(=O)c3c2)-c2ccccc2C4=O)c1`: 83.4% (inactive); for `N[C@@H]1CCC[C@H]1NCCCCN1C(=O)c2cccc3cccc(c23)C1=O`: 53.9% (inactive). The same measure for `Cc1ccccc1Nc1nc(SC(C)C)nc(-c2ccccc2)c1C#N`: 74.8% (inactive); for `O=C1NC(=O)/C(=C/c2ccc(OCc3cc4ccccc4nc3Cl)cc2)S1`: 92% (inactive); for `O=C(Nc1ccc(-n2ccc3c(NC(=O)c4ccccc4)nccc32)cc1)c1ccc(Cl)c(C(F)(F)F)c1`: -9.71% (active).
